{"source": "the OligoGym collection", "data": [{"biological_target": "ZNF708", "assay": "pooled miR-30 sensor sort-seq; sequence = guide strand", "conditions": "shRNA", "values": [{"sequence": "TCTGATATCCACATTTTCCATA", "sensor-assay potency score (higher = more potent)": -1.12}, {"sequence": "TTATCTTATGTCTCTTTGCATT", "sensor-assay potency score (higher = more potent)": -1.42}, {"sequence": "TTCTCTAACATGACATTCCTAT", "sensor-assay potency score (higher = more potent)": -0.111}, {"sequence": "TATCTTATGATTCGTAAGGTTT", "sensor-assay potency score (higher = more potent)": -1.04}, {"sequence": "TTTCTAGTAAGAATTATCTTAC", "sensor-assay potency score (higher = more potent)": -0.946}]}, {"biological_target": "ZNF718", "assay": "pooled miR-30 sensor sort-seq; sequence = guide strand", "conditions": "shRNA", "values": [{"sequence": "TCTATTATAACCACCTTTCTGC", "sensor-assay potency score (higher = more potent)": -0.0639}, {"sequence": "TAATTCTATTATAACCACCTTT", "sensor-assay potency score (higher = more potent)": -0.203}, {"sequence": "ATTTGTAGTATTTTTGTGCAGA", "sensor-assay potency score (higher = more potent)": -0.171}, {"sequence": "TTTTGTGTTGAGTTAGGCGTGA", "sensor-assay potency score (higher = more potent)": 0.0879}, {"sequence": "TTTATCTACAGTGTGAATTTTC", "sensor-assay potency score (higher = more potent)": -0.972}, {"sequence": "ATATCTTATCTTATCTTTGTTT", "sensor-assay potency score (higher = more potent)": -0.436}, {"sequence": "TATCTTATCTTATCTTTGTTTG", "sensor-assay potency score (higher = more potent)": -1.2}, {"sequence": "TTAAATTCTCATGTCCACGTTT", "sensor-assay potency score (higher = more potent)": -0.266}, {"sequence": "TTATGTGTCGTAAGAGTTGTGG", "sensor-assay potency score (higher = more potent)": 0.343}, {"sequence": "TTATGTTTAGCAAAGTCTGAGG", "sensor-assay potency score (higher = more potent)": -0.614}]}]}
